Bioassay records: PubChem, several laboratories
PREPL inh: inhibits the human prolyl oligopeptidase-like enzyme; recombinant PREPL, fluorescence polarization activity-based probe; inhibition, % at 5.96 µM; Q4J6C6; actives 0.68% (n = 320,000);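 also: 0% = enzyme with DMSO and 100% = wells lacking enzyme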
Hck-Nef inh: inhibitors of human Hck kinase activated by Nef | P08631 | Recombinant Hck-YEEI plus Nef, Z-Lyte FRET kinase assay | inhibition, % at 20 µM | actives 0.68% (n = 220,000) | AID 463187;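 active = Hck-Nef kinase inhibition above about 50%, limit read from the data; inactive = inhibition below that limit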;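 also: 0% = DMSO with Hck plus Nef and 100% = Hck alone without Nef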
LYPLA1 counter: LYPLA1 (human) inhibition in PME1 counter-screen. inhibition, % at 5.9 µM. actives 0.16% (n = 320,000). O75608. recombinant LYPLA1, FP-Rh probe fluorescence polarization. AID 2174;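 active = inhibition above the mean of all tested compounds plus 3 SD, set per campaign, cut at about 14% in these data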;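 also: inhibitors block serine hydrolase probe labeling of LYPLA1 so polarization falls; 0% = enzyme with DMSO and 100% = wells lacking LYPLA1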
LYPLA2 inh: blocks human lysophospholipase 2, a PME1 counter-screen | O95372 | inhibition, % at 5.9 µM | AID 2177 | actives 0.38% (n = 320,000) | recombinant LYPLA2, FP-Rh probe fluorescence polarization;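 active = inhibition above the screen-wide mean plus 3 SD, limit set per campaign, cut at about 26% in these data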;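 also: 0% = LYPLA2 with DMSO and 100% = wells lacking LYPLA2 enzyme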
Rin1-Abl PPI inh: human Rin1-Abl interaction inhibition; AID 588664; actives 0.4% (n = 360,000); P00519+Q13671; TR-FRET Rin1/Abl binding, biochemical; inhibition, % at 7.35 µM; in the data active = inhibition above about 5%, passing the limit was not always enough
Target sequence (P00519 whole entry, looked up): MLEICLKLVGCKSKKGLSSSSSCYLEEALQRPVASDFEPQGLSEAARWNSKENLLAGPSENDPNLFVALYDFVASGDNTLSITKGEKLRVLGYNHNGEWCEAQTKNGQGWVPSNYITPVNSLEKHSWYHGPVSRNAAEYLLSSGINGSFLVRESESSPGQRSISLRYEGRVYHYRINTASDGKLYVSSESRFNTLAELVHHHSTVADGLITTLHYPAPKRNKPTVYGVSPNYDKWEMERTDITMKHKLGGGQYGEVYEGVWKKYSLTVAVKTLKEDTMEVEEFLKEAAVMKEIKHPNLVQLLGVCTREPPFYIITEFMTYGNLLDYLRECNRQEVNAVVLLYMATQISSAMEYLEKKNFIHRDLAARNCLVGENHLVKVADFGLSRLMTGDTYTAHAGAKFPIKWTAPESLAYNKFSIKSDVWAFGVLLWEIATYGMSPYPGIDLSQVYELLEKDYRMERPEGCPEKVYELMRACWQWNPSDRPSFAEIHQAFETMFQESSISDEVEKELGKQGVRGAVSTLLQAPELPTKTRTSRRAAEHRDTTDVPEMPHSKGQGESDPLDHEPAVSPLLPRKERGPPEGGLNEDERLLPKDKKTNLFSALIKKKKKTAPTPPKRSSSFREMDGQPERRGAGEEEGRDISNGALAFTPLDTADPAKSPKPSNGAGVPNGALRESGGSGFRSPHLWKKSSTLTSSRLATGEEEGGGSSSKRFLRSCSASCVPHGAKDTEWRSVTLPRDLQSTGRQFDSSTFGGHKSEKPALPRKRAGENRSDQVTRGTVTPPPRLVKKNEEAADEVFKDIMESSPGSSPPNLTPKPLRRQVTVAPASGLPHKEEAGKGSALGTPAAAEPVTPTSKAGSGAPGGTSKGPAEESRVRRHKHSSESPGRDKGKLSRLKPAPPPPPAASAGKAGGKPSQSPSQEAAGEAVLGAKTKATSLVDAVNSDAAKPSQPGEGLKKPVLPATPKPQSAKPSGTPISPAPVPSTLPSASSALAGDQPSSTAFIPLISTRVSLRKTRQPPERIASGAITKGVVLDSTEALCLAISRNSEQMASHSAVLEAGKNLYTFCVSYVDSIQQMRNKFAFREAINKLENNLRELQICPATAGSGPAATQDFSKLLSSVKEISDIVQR
Target sequence (Q13671 whole entry, looked up): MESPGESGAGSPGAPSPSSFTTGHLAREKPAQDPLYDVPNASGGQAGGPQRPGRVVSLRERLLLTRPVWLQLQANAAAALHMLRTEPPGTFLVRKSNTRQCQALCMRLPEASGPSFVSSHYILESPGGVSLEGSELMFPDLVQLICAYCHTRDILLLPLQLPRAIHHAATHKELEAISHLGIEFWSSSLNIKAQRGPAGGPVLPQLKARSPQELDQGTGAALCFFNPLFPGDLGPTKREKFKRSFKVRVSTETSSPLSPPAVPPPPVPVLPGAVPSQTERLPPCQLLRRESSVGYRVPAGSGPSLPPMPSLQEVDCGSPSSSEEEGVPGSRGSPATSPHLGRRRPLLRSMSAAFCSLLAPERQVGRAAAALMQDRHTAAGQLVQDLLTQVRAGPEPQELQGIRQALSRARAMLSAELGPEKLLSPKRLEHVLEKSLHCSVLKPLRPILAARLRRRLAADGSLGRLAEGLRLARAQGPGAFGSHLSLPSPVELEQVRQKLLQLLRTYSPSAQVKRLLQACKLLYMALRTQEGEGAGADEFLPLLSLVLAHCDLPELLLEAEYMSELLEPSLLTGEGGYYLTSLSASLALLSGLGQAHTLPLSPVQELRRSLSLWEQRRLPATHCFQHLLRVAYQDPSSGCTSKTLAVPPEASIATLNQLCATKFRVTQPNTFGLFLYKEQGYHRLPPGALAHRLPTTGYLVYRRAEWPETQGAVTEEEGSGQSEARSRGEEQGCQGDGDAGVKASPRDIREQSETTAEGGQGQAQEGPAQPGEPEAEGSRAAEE
p97 inhibitor: blocks human p97 ATPase activity; P55072; recombinant p97 ATPase, Kinase-Glo ATP luminescence, 3 h; inhibition, % at 8 µM; actives 0.42% (n = 220,000); in the data active = inhibition above about 15%;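 also: 0% = DMSO vehicle and 100% = wells lacking enzyme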
PREPL inh cf: human PREPL inhibition, confirmation; shares compounds with PREPL inh; actives 67% (n = 2,000); recombinant PREPL, fluorescence polarization activity probe; inhibition, % at 5.96 µM; AID 2803;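 also: 0% = protein with DMSO and 100% = wells lacking protein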
An asterisk follows results filed as active; · = not tested or not shown; ! = not active in a repeat. A selection: hits, their analogues and other compounds. The true share with any hit is near 1.7%. Rule as the data show it, unless noted: active = inhibition above about 43%; inactive = the rest.

SMILES	PREPL inh	Hck-Nef inh	LYPLA1 counter	LYPLA2 inh	Rin1-Abl PPI inh	p97 inhibitor	PREPL inh cf
C#CCOCCOCCOCCNc1nc(N2CCN(C(=O)CCCCCCCCCCNC(=O)[C@@H](CCSC)n3cc(CCO)nn3)CC2)nc(N2CCN(C(=O)CCCCCCCCCCNC(=O)[C@H](CO)n3cc(CCCCCN)nn3)CC2)n1	48*	·	0	14	10	·	49*
CC(=O)Nc1sc(N/N=C/c2ccccc2F)nc1-c1ccc(C)cc1	3	29	-3	-4	3	6	·
CCCCCc1cc(=O)oc2c(C(CCN3CCCC3)c3ccc(N(C)C)cc3)c(OC)cc(OC)c12 (stereo not given)	50*	28	-4	0	-2	·	49*
O=C1[C@@H](Oc2ccccc2)[C@@H](c2ccncc2)N1c1ccccc1	·	·	·	·	-2	·	·
Cc1cc(C)cc(N(CCC#N)C(=O)COC(=O)CNC(=O)c2sc3ccccc3c2Cl)c1	43*	·	-4	-2	-2	·	40
Cc1ccc(-n2c(SCC(=O)N(C)C3CCS(=O)(=O)C3)nc3ccccc3c2=O)c(C)c1 (stereo not given)	53*	·	·	·	2	·	0
CC(C)(C)[C@H]1C=C(C(=O)N2CCN(Cc3ccc4c(c3)OCO4)CC2)O[C@@H](OCCCCO)C1	44*	-25	1	5	3	1	43
Nc1c(N2CCN(c3ccccc3)CC2)c2ccccc2oc1=O	51*	3	1	9	-1	-1	42
CCOC(=O)c1ccc[n+](C(C)C(=O)c2ccc(-c3ccccc3)cc2)c1 (stereo not given)	61*	5	-1	4	-7	4	48*
CCc1ccc(-c2cc(C)no2)cc1S(=O)(=O)NCc1ccccc1OC	1	·	-1	3	-3	·	·
Cc1cc(/C=C(/C#N)c2nc3ccccc3[nH]2)c(C)n1-c1cccc([N+](=O)[O-])c1	44*	-2	-22	-16	0	6	39
O=C(Cc1cccc(NC(=O)C2CCCN(C(=O)C3CCC3)C2)c1)Nc1ccc(C(=O)N2CCCCC2)cc1 (stereo not given)	·	·	·	·	0	·	·
O=C(CCn1c(=O)oc2ccccc21)N1CCN(c2ccccc2F)CC1	62*	1	-2	-7	-1	6	8
COc1cc(-c2cc(=O)c3ccccc3o2)ccc1O	23	-72	-1	-4	-4	5	·
O=C1OC(c2ccccc2)=N/C1=C/c1cccc(OC(=O)c2cccs2)c1	22	3	-6	-10	3	5	·
CCCCC(CC)C(=O)Nc1cc(C(=O)NCCC)ccc1N1CCC2(CC1)CC(c1ccccc1)=NO2 (stereo not given)	50*	·	-8	-15	4	·	55*
CCN1CCN(S(=O)(=O)c2ccc(Cl)c(C(=O)N(C)Cc3cccc(Cl)c3Cl)c2)CC1	55*	·	0	1	1	·	42
O=C(c1ccc(F)c(F)c1)N1CCCc2ccccc21	-9	·	-4	-3	1	·	·
O=C(C[C@@H]1C/C=C\C[C@@H](Cc2ccc(F)cc2)C(=O)OC[C@@H]2CCCN2C1=O)N[C@H](CO)Cc1ccccc1	48*	·	·	·	-2	·	54*
CCCNC(=O)c1ccccc1NC(=O)c1cccc(-n2cnnn2)c1	2	·	-4	-1	0	·	·
CCOC(=O)CC(=O)c1sc2c(c1N)c(=O)[nH]c(=O)n2-c1ccc(OC)cc1	-7	·	-3	1	-2	·	·
O=C(CC(O)(c1ccccc1)c1ccccc1)Nc1ccccn1	·	·	·	·	2	·	·
CC(C)c1ccc(CNc2ccc(N3CCOCC3)cc2)cc1	52*	2	1	3	2	1	55*
CCCCN1C(=N)N([C@@H](CCC)CN2CCC[C@H]2CN2C(N)=NC[C@@H]2Cc2ccccc2)C[C@H]1Cc1ccccc1	45*	·	·	·	0	·	45*
CCOC(=O)CN(C(=O)CSc1nnnn1C)c1ccccc1	3	·	·	·	-2	·	·
SMILES	PREPL inh	Hck-Nef inh	LYPLA1 counter	LYPLA2 inh	Rin1-Abl PPI inh	p97 inhibitor	PREPL inh cf
O=C(C1=C[C@@H](c2ccc(C(F)(F)F)cc2)C[C@@H](OCCCCO)O1)N1CCN(Cc2ccc3c(c2)OCO3)CC1	70*	1	-4	4	3	-1	60*
COc1ccc(N2CCN(CCC(O)c3ccc4ccccc4c3)CC2)cc1 (stereo not given)	71*	·	0	4	4	·	68*
NC(=O)C1(Nc2ccccc2)CCCC1	·	·	·	·	1	·	·
COC(=O)c1ccc(CSc2nnc(CNC(=O)c3ccc(OC)cc3)o2)o1	-7	-3	-4	-4	5	-1	·
Clc1ccc2nc(-c3ccccn3)c(Nc3ccc4c(c3)OCO4)n2c1	67*	4	-5	-6	1	0	54*
C#CCOCCOCCOCCNc1nc(N2CCN(C(=O)[C@H]([C@@H](C)CC)n3cc([C@@H](N)Cc4ccc(O)cc4)nn3)CC2)nc(N2CCN(C(=O)[C@H](Cc3cc4ccccc4[nH]3)n3cc([C@@H](N)CC(C)C)nn3)CC2)n1	58*	·	2	5	-2	·	59*
COc1cc2[nH]c3c(N4CCN(c5ccccn5)CC4)ncnc3c2cc1OC	69*	3	11	1	-2	-4	69*
CCc1cc2c3c(c(=O)oc2cc1OCC(=O)OC)CCCC3	-3	·	-1	7	1	·	·
CCCC1(C(=O)O)NC(c2ccc(OC)cc2O)C2C(=O)N(c3ccc(OC)cc3)C(=O)C21 (stereo not given)	-5	13	0	-4	2	3	·
COc1ccc([C@H]2CC(=O)C=C(c3ccc4c(c3)OCCO4)C2)cc1	-16	·	3	13	-3	·	·
Cc1ccc(N2NC(=O)/C(=C/c3ccc(-c4ccc(Cl)c(C(=O)O)c4)o3)C2=O)cc1	10	25	-1	4	1	-6	·
CC(OC(=O)Cc1ccc(Br)cc1)C(=O)NC1CCCCC1C (stereo not given)	18	·	-1	-3	1	·	·
CCOc1ccc(S(=O)(=O)N2CCCCC2)c2ccccc12	1	0	-2	3	-3	-6	·
CC[C@@H](C)[C@@H]1CN([C@@H](C)CN2CCC[C@H]2CN2C(N)=NC[C@H]2CC(C)C)C(=N)N1CCc1ccc(Cl)c(Cl)c1	53*	·	·	·	4	·	41
CCC(CC)NC(=O)CN1CCN(S(=O)(=O)c2cccs2)CC1	·	·	·	·	-1	·	·
COc1ccc(-c2nc(CS(=O)CC(=O)N3CCOCC3)c(C)o2)cc1OC (stereo not given)	17	·	-2	8	2	·	·
CC(C)Cn1c(N)c(C(=O)CSc2ncn[nH]2)c(=O)n(C)c1=O	·	·	·	·	7	·	·
O=C(C1=C[C@@H](c2ccc3c(c2)OCO3)C[C@@H](OCc2ccc(CO)cc2)O1)N1CCOCC1	50*	2	0	8	-1	2	44*
COc1ccc2c(c1C)CCC(C)(C#N)C2=O (stereo not given)	·	·	·	·	4	·	·
CC(=O)c1ccc2c(c1)N(CCCN(C)C)c1ccccc1S2	·	·	·	·	-7	·	·
CCC[C@@H](CN1CCC[C@H]1CN1C(N)=NC[C@@H]1Cc1ccccc1)N1C[C@@H]([C@H](C)CC)N(CCCC2CCCC2)C1=N	54*	·	·	·	5	·	52*
